Source: PubChem BioAssay AID1159580 (chemical genetic matrix, 2015)
In all, about 5,500 compounds went through this assay and about 2,000 (36%) were called active. Not shown: some 18% with an inconclusive outcome. Cut-off read from the data, not from the text of the source: active = normalized growth mostly below about 0.91 (no sharp cut-off); inconclusive = no clear call, values can overlap the other calls; inactive = mostly above about 0.92. The list shows a part of the results.

Experiment: chemical genetic growth profiling, strain panel (AID 1159580);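 note: tested at 20 µM; growth read once vehicle control cultures reached saturation at 30 °C; 1 = growth at the plate median or of vehicle wells; lower values mean less growth of the strain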
Details: growth OD

Measured: normalized growth

COc1ccc2ccc(=O)oc2c1CC=C(C)C
inactive: S. cerevisiae deletion strains, locus YAL021C, strain ccr4, active compounds read low 1.02 | S. cerevisiae deletion strains, locus YBR171W, strain sec66, active compounds read low 0.896 | S. cerevisiae deletion strains, locus YDL005C, strain med2, active compounds read low 0.948 | S. cerevisiae deletion strains, locus YDL185W, strain tfp1, active compounds read low 0.928 | S. cerevisiae deletion strains, locus YDR069C, strain doa4, active compounds read low 1.03 | S. cerevisiae deletion strains, locus YDR195W, strain ref2 1.02 | S. cerevisiae deletion strains, locus YDR297W, strain sur2, active compounds read low 0.934 | S. cerevisiae deletion strains, locus YDR334W, strain swr1, active compounds read low 0.936 | S. cerevisiae deletion strains, locus YDR335W, strain msn5, active compounds read low 0.95 | S. cerevisiae deletion strains, locus YEL037C, strain rad23, active compounds read low 0.935 | S. cerevisiae deletion strains, locus YEL061C, strain CIN8 (second series), active compounds read low 0.921 | S. cerevisiae deletion strains, locus YER015W, strain faa2, active compounds read low 0.935 | S. cerevisiae deletion strains, locus YER111C, strain swi4, active compounds read low 0.942 | S. cerevisiae deletion strains, locus YFR010W, strain ubp6, active compounds read low 0.923 | S. cerevisiae deletion strains, locus YGL173C, strain kem1, active compounds read low 0.94 | S. cerevisiae deletion strains, locus YHR027C, strain rpn1, active compounds read low 0.957 | S. cerevisiae deletion strains, locus YIL073C, strain SPO22, active compounds read low 0.85 | S. cerevisiae deletion strains, locus YJL095W, strain BCK1 (second series), active compounds read low 0.936 | S. cerevisiae deletion strains, locus YJL115W, strain asf1, active compounds read low 0.967 | S. cerevisiae deletion strains, locus YJL154C, strain vps35, active compounds read low 0.944 | S. cerevisiae deletion strains, locus YJL168C, strain set2, active compounds read low 0.941 | S. cerevisiae deletion strains, locus YJL187C, strain SWE1, active compounds read low 0.937 | S. cerevisiae deletion strains, locus YKL160W, strain elf1, active compounds read low 0.912 | S. cerevisiae deletion strains, locus YLL041C, strain sdh2, active compounds read low 0.945 | S. cerevisiae deletion strains, locus YLR342W, strain FKS1, active compounds read low 0.923 | S. cerevisiae deletion strains, locus YLR384C, strain iki3, active compounds read low 0.957 | S. cerevisiae deletion strains, locus YML016C, strain PPZ1, active compounds read low 0.926 | S. cerevisiae deletion strains, locus YMR231W, strain pep5, active compounds read low 0.935 | S. cerevisiae deletion strains, locus YMR307W, strain GAS1, active compounds read low 0.706 | S. cerevisiae deletion strains, locus YNL209W, strain ssb2, active compounds read low 0.958 | S. cerevisiae deletion strains, locus YNL248C, strain rpa49, active compounds read low 0.971 | S. cerevisiae deletion strains, locus YNL250W, strain rad50, active compounds read low 0.918 | S. cerevisiae deletion strains, locus YOL012C, strain htz1 0.768 | S. cerevisiae deletion strains, locus YOR061W, strain CKA2, active compounds read low 0.929 | S. cerevisiae deletion strains, locus YOR080W, strain dia2, active compounds read low 0.93 | S. cerevisiae deletion strains, locus YOR083W, strain WHI5, active compounds read low 0.895 | S. cerevisiae deletion strains, locus YOR106W, strain vam3, active compounds read low 0.917 | S. cerevisiae deletion strains, locus YPL051W, strain arl3, active compounds read low 0.931 | S. cerevisiae deletion strains, locus YPL106C, strain sse1, active compounds read low 0.917 | S. cerevisiae deletion strains, locus YPL240C, strain hsp82, active compounds read low 0.96 | S. cerevisiae deletion strains, locus YPR141C, strain kar3, active compounds read low 0.937
active: S. cerevisiae deletion strains, locus YAL026C, strain drs2, active compounds read low 0.883 | S. cerevisiae deletion strains, locus YAL030W, strain snc1, active compounds read low 0.92 | S. cerevisiae deletion strains, locus YBL061C, strain skt5, active compounds read low 0.912 | S. cerevisiae deletion strains, locus YBR009C, strain hhf1, active compounds read low 0.769 | S. cerevisiae deletion strains, locus YBR021W, strain FUR4, active compounds read low 0.662 | S. cerevisiae deletion strains, locus YBR023C, strain chs3, active compounds read low 0.843 | S. cerevisiae deletion strains, locus YBR229C, strain ROT2, active compounds read low 0.885 | S. cerevisiae deletion strains, locus YBR231C, strain swc5, active compounds read low 0.866 | S. cerevisiae deletion strains, locus YBR279W, strain paf1, active compounds read low 0.929 | S. cerevisiae deletion strains, locus YCL011C, strain gbp2, active compounds read low 0.787 | S. cerevisiae deletion strains, locus YCL016C, strain dcc1, active compounds read low 0.891 | S. cerevisiae deletion strains, locus YCL029C, strain bik1, active compounds read low 0.826 | S. cerevisiae deletion strains, locus YCL061C, strain MRC1, active compounds read low 0.835 | S. cerevisiae deletion strains, locus YCL069W, strain vba3, active compounds read low 0.919 | S. cerevisiae deletion strains, locus YCR088W, strain abp1, active compounds read low 0.915 | S. cerevisiae deletion strains, locus YDL035C, strain GPR1, active compounds read low 0.794 | S. cerevisiae deletion strains, locus YDL040C, strain nat1, active compounds read low 0.91 | S. cerevisiae deletion strains, locus YDL074C, strain BRE1, active compounds read low 0.752 | S. cerevisiae deletion strains, locus YDL101C, strain DUN1, active compounds read low 0.768 | S. cerevisiae deletion strains, locus YDL192W, strain arf1, active compounds read low 0.794 | S. cerevisiae deletion strains, locus YDR001C, strain nth1, active compounds read low 0.909 | S. cerevisiae deletion strains, locus YDR101C, strain arx1, active compounds read low 0.823 | S. cerevisiae deletion strains, locus YDR137W, strain rgp1, active compounds read low 0.715 | S. cerevisiae deletion strains, locus YDR159W, strain sac3, active compounds read low 0.771 | S. cerevisiae deletion strains, locus YDR162C, strain NBP2, active compounds read low 0.645 | S. cerevisiae deletion strains, locus YDR318W, strain mcm21, active compounds read low 0.741 | S. cerevisiae deletion strains, locus YDR388W, active compounds read low 0.89 | S. cerevisiae deletion strains, locus YDR392W, strain spt3, active compounds read low 0.396 | S. cerevisiae deletion strains, locus YDR502C, strain sam2, active compounds read low 0.788 | S. cerevisiae deletion strains, locus YEL003W, strain gim4, active compounds read low 0.832 | S. cerevisiae deletion strains, locus YEL061C, strain CIN8, active compounds read low 0.774 | S. cerevisiae deletion strains, locus YER016W, strain bim1, active compounds read low 0.91 | S. cerevisiae deletion strains, locus YER110C, active compounds read low 0.873 | S. cerevisiae deletion strains, locus YER155C, strain BEM2 (second series), active compounds read low 0.434 | S. cerevisiae deletion strains, locus YER155C, strain BEM2, active compounds read low 0.657 | S. cerevisiae deletion strains, locus YER167W, strain BCK2, active compounds read low 0.561 | S. cerevisiae deletion strains, locus YGL078C, strain dbp3, active compounds read low 0.917 | S. cerevisiae deletion strains, locus YGL086W, strain mad1, active compounds read low 0.844 | S. cerevisiae deletion strains, locus YGL167C, strain pmr1, active compounds read low 0.908 | S. cerevisiae deletion strains, locus YGL227W, strain vid30, active compounds read low 0.875 | S. cerevisiae deletion strains, locus YGL240W, strain doc1, active compounds read low 0.701 | S. cerevisiae deletion strains, locus YGL248W, strain PDE1, active compounds read low 0.704 | S. cerevisiae deletion strains, locus YGL253W, strain hxk2, active compounds read low 0.818 | S. cerevisiae deletion strains, locus YGR135W, strain pre9, active compounds read low 0.75 | S. cerevisiae deletion strains, locus YGR252W, strain gcn5, active compounds read low 0.583 | S. cerevisiae deletion strains, locus YHR013C, strain ard1, active compounds read low 0.801 | S. cerevisiae deletion strains, locus YHR030C, strain SLT2, active compounds read low 0.831 | S. cerevisiae deletion strains, locus YHR079C, strain IRE1 (second series), active compounds read low 0.896 | S. cerevisiae deletion strains, locus YHR094C, strain hxt1, active compounds read low 0.898 | S. cerevisiae deletion strains, locus YHR129C, strain ARP1, active compounds read low 0.741 | S. cerevisiae deletion strains, locus YHR142W, strain chs7, active compounds read low 0.739 | S. cerevisiae deletion strains, locus YHR200W, strain rpn10, active compounds read low 0.812 | S. cerevisiae deletion strains, locus YIL066C, strain RNR3, active compounds read low 0.622 | S. cerevisiae deletion strains, locus YIL125W, strain kgd1, active compounds read low 0.888 | S. cerevisiae deletion strains, locus YIR030C, strain dcg1, active compounds read low 0.841 | S. cerevisiae deletion strains, locus YJL092W, strain hpr5, active compounds read low 0.896 | S. cerevisiae deletion strains, locus YJL095W, strain BCK1, active compounds read low 0.566 | S. cerevisiae deletion strains, locus YJL129C, strain trk1, active compounds read low 0.866 | S. cerevisiae deletion strains, locus YJL134W, strain LCB3, active compounds read low 0.921 | S. cerevisiae deletion strains, locus YJL164C, strain tpk1, active compounds read low 0.883 | S. cerevisiae deletion strains, locus YJL166W, strain qcr8, active compounds read low 0.803 | S. cerevisiae deletion strains, locus YJL187C, strain SWE1 (second series), active compounds read low 0.783 | S. cerevisiae deletion strains, locus YJR043C, strain POL32, active compounds read low 0.538 | S. cerevisiae deletion strains, locus YKL009W, strain mrt4, active compounds read low 0.873 | S. cerevisiae deletion strains, locus YKL068W, active compounds read low 0.898 | S. cerevisiae deletion strains, locus YKL085W, strain MDH1 (second series), active compounds read low 0.916 | S. cerevisiae deletion strains, locus YKL085W, strain MDH1, active compounds read low 0.916 | S. cerevisiae deletion strains, locus YKR001C, strain vps1, active compounds read low 0.589 | S. cerevisiae deletion strains, locus YKR026C, strain gcn3, active compounds read low 0.906 | S. cerevisiae deletion strains, locus YKR091W, strain srl3, active compounds read low 0.926 | S. cerevisiae deletion strains, locus YLL001W, strain dnm1, active compounds read low 0.87 | S. cerevisiae deletion strains, locus YLL026W, active compounds read low 0.857 | S. cerevisiae deletion strains, locus YLR027C, strain aat2, active compounds read low 0.845 | S. cerevisiae deletion strains, locus YLR039C, strain RIC1, active compounds read low 0.438 | S. cerevisiae deletion strains, locus YLR058C, strain SHM2, active compounds read low 0.794 | S. cerevisiae deletion strains, locus YLR102C, strain apc9, active compounds read low 0.891 | S. cerevisiae deletion strains, locus YLR221C, strain rsa3, active compounds read low 0.871 | S. cerevisiae deletion strains, locus YLR258W, strain gsy2, active compounds read low 0.848 | S. cerevisiae deletion strains, locus YLR262C, strain YPT6 (second series), active compounds read low 0.642 | S. cerevisiae deletion strains, locus YLR262C, strain YPT6, active compounds read low 0.476 | S. cerevisiae deletion strains, locus YLR268W, strain sec22, active compounds read low 0.723 | S. cerevisiae deletion strains, locus YLR320W, strain mms22, active compounds read low 0.607 | S. cerevisiae deletion strains, locus YLR330W, strain CHS5, active compounds read low 0.658 | S. cerevisiae deletion strains, locus YLR342W, strain FKS1 (second series), active compounds read low 0.705 | S. cerevisiae deletion strains, locus YLR357W, strain rsc2, active compounds read low 0.761 | S. cerevisiae deletion strains, locus YLR370C, strain arc18, active compounds read low 0.899 | S. cerevisiae deletion strains, locus YLR371W, strain rom2, active compounds read low 0.889 | S. cerevisiae deletion strains, locus YLR418C, strain cdc73, active compounds read low 0.492 | S. cerevisiae deletion strains, locus YML032C, strain rad52, active compounds read low 0.779 | S. cerevisiae deletion strains, locus YML120C, strain ndi1, active compounds read low 0.822 | S. cerevisiae deletion strains, locus YML124C, strain tub3, active compounds read low 0.859 | S. cerevisiae deletion strains, locus YMR058W, strain fet3, active compounds read low 0.89 | S. cerevisiae deletion strains, locus YMR078C, strain ctf18, active compounds read low 0.891 | S. cerevisiae deletion strains, locus YMR125W, strain sto1, active compounds read low 0.81 | S. cerevisiae deletion strains, locus YMR129W, active compounds read low 0.904 | S. cerevisiae deletion strains, locus YMR205C, strain PFK2, active compounds read low 0.659 | S. cerevisiae deletion strains, locus YMR223W, strain ubp8, active compounds read low 0.797 | S. cerevisiae deletion strains, locus YMR263W, strain SAP30, active compounds read low 0.826 | S. cerevisiae deletion strains, locus YNL067W, strain RPL9B, active compounds read low 0.762 | S. cerevisiae deletion strains, locus YNL071W, strain lat1, active compounds read low 0.672 | S. cerevisiae deletion strains, locus YNL153C, strain GIM3, active compounds read low 0.713 | S. cerevisiae deletion strains, locus YNL233W, strain BNI4, active compounds read low 0.567 | S. cerevisiae deletion strains, locus YNL271C, strain bni1, active compounds read low 0.907 | S. cerevisiae deletion strains, locus YNL298W, strain CLA4, active compounds read low 0.829 | S. cerevisiae deletion strains, locus YNL307C, strain MCK1, active compounds read low 0.381 | S. cerevisiae deletion strains, locus YNL322C, strain KRE1 (second series), active compounds read low 0.807 | S. cerevisiae deletion strains, locus YNL322C, strain KRE1, active compounds read low 0.804 | S. cerevisiae deletion strains, locus YNR049C, strain mso1, active compounds read low 0.914 | S. cerevisiae deletion strains, locus YNR052C, strain pop2, active compounds read low 0.909 | S. cerevisiae deletion strains, locus YOL147C, strain pex11, active compounds read low 0.726 | S. cerevisiae deletion strains, locus YOR001W, strain rrp6, active compounds read low 0.889 | S. cerevisiae deletion strains, locus YOR069W, strain VPS5, active compounds read low 0.89 | S. cerevisiae deletion strains, locus YOR070C, strain gyp1, active compounds read low 0.917 | S. cerevisiae deletion strains, locus YOR136W, strain idh2, active compounds read low 0.911 | S. cerevisiae deletion strains, locus YOR144C, strain elg1, active compounds read low 0.855 | S. cerevisiae deletion strains, locus YOR184W, strain ser1, active compounds read low 0.481 | S. cerevisiae deletion strains, locus YOR265W, strain rbl2, active compounds read low 0.921 | S. cerevisiae deletion strains, locus YOR270C, strain vph1, active compounds read low 0.532 | S. cerevisiae deletion strains, locus YOR290C, strain snf2, active compounds read low 0.712 | S. cerevisiae deletion strains, locus YOR316C, strain cot1, active compounds read low 0.864 | S. cerevisiae deletion strains, locus YPL078C, strain atp4, active compounds read low 0.845 | S. cerevisiae deletion strains, locus YPR119W, strain clb2, active compounds read low 0.888 | S. cerevisiae deletion strains, locus YPR163C, strain tif3, active compounds read low 0.796 | S. cerevisiae deletion strains, locus YPR167C, strain met16, active compounds read low 0.799 | S. cerevisiae deletion strains, strain wtn01, active compounds read low 0.843 | S. cerevisiae strains, strain wild type, active compounds read low 0.798
